The whole screen tested about 330,000 compounds, of which about 590 (0.18%) were called active.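 How the source made its calls: active means superoxide response under a set limit, about three screen SD below normal (cut at about 65% in these data); inactive means the rest.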 For the sample, actives were picked, then their nearest neighbours and some compounds at random.
Test: reduction of superoxide in aged yeast, primary screen, HTS (AID 2690);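 further: yeast aged for seven days with compound at 30 °C before DHE staining; 100% = average MFI of all compound-treated wells on the plate with controls excluded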
Conditions: S. cerevisiae aged cells, superoxide DHE fluorescence; at 10 µM; active compounds read low

| Structure (SMILES) | superoxide response (% of plate mean) |
| --- | --- |
| COc1ccc(OC)c(NC(=O)Cc2cccs2)c1 | 102% (inactive) |
| CC1CC(C)CN(C(=O)CSc2ccsc2[N+](=O)[O-])C1 (stereo unspecified) | 155% (inactive) |
| CN(C)c1ccc(/C=N\S(=O)(=O)c2ccccc2)cc1 | 64.7% (active) |
| CC(=O)C[C@H](O)CC(=O)[C@@H]1OC(=O)[C@@H](C)C/C=C\Cc2ccccc21 | 89.8% (inactive) |
| Cc1c(NC(=O)CSCc2ccccc2)cccc1C(=O)O | 116% (inactive) |
| COC1=CCC2([N+](=O)[O-])CN(CC(=O)O)CC1([N+](=O)[O-])C2 (stereo unspecified) | 98.8% (inactive) |
| O=S(=O)(NCCCCCCNS(=O)(=O)c1c(F)cccc1F)c1ccc2c(c1)OCCO2 | 104% (inactive) |
| C=CCn1c(SCc2ccccc2)nc2c1c(=O)[nH]c(=O)n2C | 102% (inactive) |
| O=C(COC(=O)CCCNC(=O)c1ccc(Cl)cc1)Nc1cc(Cl)ccc1Cl | 98.1% (inactive) |
| Cc1nc([N+](=O)[O-])cn1CC(=O)Nc1ccc(Cl)cc1 | 104% (inactive) |
| CC(C)=NN1C(=O)c2ccccc2NC1(C)C | 102% (inactive) |
| O=C(COc1ccc([N+](=O)[O-])cc1Cl)Nc1ccc2[nH]c(=O)[nH]c2c1 | 111% (inactive) |
| O=C(Nc1cccc(Cl)c1Cl)c1ccccc1NC(=O)C1CC=CCC1C(=O)O (stereo unspecified) | 64.3% (active) |
| COCCN(C(=O)CCC(=O)Nc1nccs1)C(C(=O)NC(C)(C)C)c1ccc(Cl)cc1 (stereo unspecified) | 87.1% (inactive) |
| Cc1ccsc1C(=O)OCC(=O)NCCc1ccccc1 | 92.1% (inactive) |
| Cc1ccc(N2CCN(S(=O)(=O)c3ccc(F)cc3)CC2)c(C)c1 | 106% (inactive) |
| CC[C@]12c3[nH]c4cc(CCC(=O)N(C)C)ccc4c3CCN1C(=O)[C@@H](CC(=O)NCC13CC4CC(CC(C4)C1)C3)C[C@@H]2C(=O)N1CCN(C(=O)C2CC2)CC1 | 120% (inactive) |
| COC(=O)CNC(=O)c1ccc(OC2CCN(C(=O)C3CC3)CC2)cc1 | 64% (active) |
| O=C(NNC(=O)c1cc(S(=O)(=O)N2CCCCC2)ccc1Cl)c1ccccc1O | 95.4% (inactive) |
| OCCC1CN(Cc2cnc(-c3ccccc3)s2)CCN1CCc1ccccc1 (stereo unspecified) | 88.7% (inactive) |
| CC1(C)CC[C@@]2(C(=O)O)C(C1)C1=CCC3[C@@]4(C)CC[C@H](O)C(C)(C)C4CC[C@@]3(C)[C@]1(C)C[C@H]2O (stereo partly specified) | 88% (inactive) |
| CCn1cc(C(=O)NCCO)c(=O)c2cc(F)c(N3CCN(C)CC3)cc21 | 99.8% (inactive) |
| O=C1NC(=Nc2ccc(Cl)cc2)SC1Cc1cccc(Cl)c1Cl (stereo unspecified) | 121% (inactive) |
| CC(=O)c1ccc(N2CCN(C(=O)c3ccc4nc[nH]c4c3)CC2)cc1 | 112% (inactive) |
| COc1ccc(CNC(=O)Cc2ccc(-c3ccccc3)cc2)cc1OC | 98.2% (inactive) |
| COc1cc(NS(=O)(=O)c2ccc(NC(=O)CN3C(=O)c4ccccc4C3=O)cc2)ncn1 | 87.5% (inactive) |

— PubChem BioAssay AID2690 (NMMLSC, 2010)
